# The supplement of paper PMC12494721
# Where a name gives a salt, the structure may show the parent alone.
# How the values were obtained:
# Conditions in all cases: incubation time: 27 h, anaerobic, 37 °C;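 for the amine columns active = adjusted P below 0.05 in both replicates with a change the same way and a mean fold change under 0.8 or over 1.25; inactive = the rest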
# [1] = tested on: Clostridium sporogenes DSM 1664; assay: growth (OD595) fold change vs plate DMSO controls (fold change (ratio)); higher = more growth
# In short: (§1)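 The 96-well mGAM cultures had been kept anaerobic for 27 h at 37 °C before being shaken and read at 595 nm. Blank subtraction, compound background correction with 20 µM compound solutions in water, and a calibration factor of 5 turned the readings into OD. Growth is given as the fold change versus the median of plate DMSO controls. Fold changes above 1.5 were set to NA, and the values are means of 2 biological replicates.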
# Escherichia coli IAI1 [2] = assay: as above
# In short: as §1
# [3] = tested on: Klebsiella aerogenes DSM 30053; assay: as above
# In short: as §1
# [4] = tested on: Ruminococcus gnavus DSM 108212; assay: as above
# In short: as §1
# [5] = tested on: Klebsiella aerogenes DSM 30053; assay: fold change of Histamine concentration vs plate DMSO controls (fold change (ratio)); higher = more amine produced, active = hit call of the paper (significant change in both replicates, either direction)
# In short: (§2)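 Using LC–triple-quadrupole MS with dynamic MRM, amines were quantified against external calibration curves and corrected for drift within each batch. Samples were whole anaerobic mGAM cultures of four gut strains, grown 27 h at 37 °C from OD 0.1 before 1:1 dilution, extracted with cold acetonitrile/methanol containing 0.1% formic acid and centrifuged. Compounds were present at 20 µM final (sweeteners at 50 µM final). The numbers are fold changes versus plate DMSO controls, each the mean of 2 biological replicates.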
# [6] = tested on: Clostridium sporogenes DSM 1664; assay: fold change of Tryptamine concentration vs plate DMSO controls (fold change (ratio)); higher = more amine produced, active = hit call of the paper (significant change in both replicates, either direction)
# In short: as §2
# [7] = tested on: Ruminococcus gnavus DSM 108212; assay: as above
# In short: as §2
# Escherichia coli IAI1 [8] = assay: fold change of Putrescine concentration vs plate DMSO controls (fold change (ratio)); higher = more amine produced, active = hit call of the paper (significant change in both replicates, either direction)
# In short: as §2
# [9] = tested on: Klebsiella aerogenes DSM 30053; assay: as above
# In short: as §2
# Escherichia coli IAI1 [10] = assay: fold change of Cadaverine concentration vs plate DMSO controls (fold change (ratio)); higher = more amine produced, active = hit call of the paper (significant change in both replicates, either direction)
# In short: as §2
# [11] = tested on: Klebsiella aerogenes DSM 30053; assay: as above
# In short: as §2
# [12] = tested on: Ruminococcus gnavus DSM 108212; assay: fold change of 2-Phenylethylamine concentration vs plate DMSO controls (fold change (ratio)); higher = more amine produced, active = hit call of the paper (significant change in both replicates, either direction)
# In short: as §2
compound,measurement,setting,value
CCOC(=O)[C@H](CCc1ccccc1)N[C@@H](C)C(=O)N1[C@H](C(=O)O)C[C@@H]2CCC[C@@H]21 [Ramipril] (20 µM),growth,[1],1.06
same,growth,Escherichia coli IAI1 [2],0.984
same,growth,[3],1.13
same,growth,[4],1.19
same,fold change of Histamine concentration,[5],0.948 (inactive)
same,fold change of Tryptamine concentration,[6],0.963 (inactive)
same,fold change of Tryptamine concentration,[7],0.966 (inactive)
same,fold change of Putrescine concentration,Escherichia coli IAI1 [8],0.999 (inactive)
same,fold change of Putrescine concentration,[9],1.05 (inactive)
same,fold change of Cadaverine concentration,Escherichia coli IAI1 [10],0.964 (inactive)
same,fold change of Cadaverine concentration,[11],1.05 (inactive)
same,fold change of 2-Phenylethylamine concentration,[12],0.911 (inactive)
N/C(=N\C(=O)c1nc(Cl)c(N)nc1N)NCc1ccccc1 [Benzamil hydrochloride] (20 µM),growth,[1],0.787
same,growth,Escherichia coli IAI1 [2],0.962
same,growth,[3],0.958
same,growth,[4],0.861
same,fold change of Histamine concentration,[5],0.932 (inactive)
same,fold change of Tryptamine concentration,[6],1.03 (inactive)
same,fold change of Tryptamine concentration,[7],0.961 (inactive)
same,fold change of Putrescine concentration,Escherichia coli IAI1 [8],0.807 (inactive)
same,fold change of Putrescine concentration,[9],0.965 (inactive)
same,fold change of Cadaverine concentration,Escherichia coli IAI1 [10],1.48 (inactive)
same,fold change of Cadaverine concentration,[11],0.991 (inactive)
same,fold change of 2-Phenylethylamine concentration,[12],0.936 (inactive)
C[C@H]1[C@H](OC(=O)CCC(=O)O)O[C@@H]2O[C@@]3(C)CC[C@H]4[C@H](C)CC[C@@H]1[C@@]24OO3 [Artesunate] (20 µM),growth,[1],1.08
same,growth,Escherichia coli IAI1 [2],1.01
same,growth,[3],1.03
same,growth,[4],0.931
same,fold change of Histamine concentration,[5],1.04 (inactive)
same,fold change of Tryptamine concentration,[6],1.05 (inactive)
same,fold change of Tryptamine concentration,[7],0.879 (inactive)
same,fold change of Putrescine concentration,Escherichia coli IAI1 [8],0.992 (inactive)
same,fold change of Putrescine concentration,[9],1.01 (inactive)
same,fold change of Cadaverine concentration,Escherichia coli IAI1 [10],0.99 (inactive)
same,fold change of Cadaverine concentration,[11],0.982 (inactive)
same,fold change of 2-Phenylethylamine concentration,[12],0.834 (inactive)
CCCCN(CCCC)CCC(O)c1cc2c(Cl)cc(Cl)cc2c2cc(C(F)(F)F)ccc12 (centres undefined) [Halofantrine hydrochloride] (20 µM),growth,[1],1.1
same,growth,Escherichia coli IAI1 [2],1.23
same,growth,[3],1.03
same,growth,[4],1.16
same,fold change of Histamine concentration,[5],0.895 (inactive)
same,fold change of Tryptamine concentration,[6],1.01 (inactive)
same,fold change of Tryptamine concentration,[7],0.756 (active)
same,fold change of Putrescine concentration,Escherichia coli IAI1 [8],1.17 (inactive)
same,fold change of Putrescine concentration,[9],0.964 (inactive)
same,fold change of Cadaverine concentration,Escherichia coli IAI1 [10],0.955 (inactive)
same,fold change of Cadaverine concentration,[11],1.01 (inactive)
same,fold change of 2-Phenylethylamine concentration,[12],0.92 (inactive)
CCn1cc(C(=O)O)c(=O)c2cnc(N3CCNCC3)nc21 [Pipemidic acid] (20 µM),growth,[1],0.963
same,growth,Escherichia coli IAI1 [2],0
same,growth,[3],0.465
same,growth,[4],1.01
same,fold change of Histamine concentration,[5],0.949 (inactive)
same,fold change of Tryptamine concentration,[6],1.01 (inactive)
same,fold change of Tryptamine concentration,[7],0.93 (inactive)
same,fold change of Putrescine concentration,Escherichia coli IAI1 [8],0.313 (active)
same,fold change of Putrescine concentration,[9],1.06 (inactive)
same,fold change of Cadaverine concentration,Escherichia coli IAI1 [10],1.81 (active)
same,fold change of Cadaverine concentration,[11],1.01 (inactive)
same,fold change of 2-Phenylethylamine concentration,[12],0.934 (inactive)
CC[C@H]1OC(=O)[C@H](C)[C@@H](O[C@H]2C[C@@](C)(OC)[C@@H](O)[C@H](C)O2)[C@H](C)[C@@H](O[C@@H]2O[C@H](C)C[C@H](N(C)C)[C@H]2O)[C@](C)(O)C[C@@H](C)[C@@H]2N[C@@H](COCCOC)O[C@H]([C@H]2C)[C@]1(C)O [Dirithromycin] (20 µM),growth,[1],0.228
same,growth,Escherichia coli IAI1 [2],0.961
same,growth,[3],0.964
same,growth,[4],0.419
same,fold change of Histamine concentration,[5],0.987 (inactive)
same,fold change of Tryptamine concentration,[6],0.0683 (active)
same,fold change of Tryptamine concentration,[7],0.134 (active)
same,fold change of Putrescine concentration,Escherichia coli IAI1 [8],0.956 (inactive)
same,fold change of Putrescine concentration,[9],0.991 (inactive)
same,fold change of Cadaverine concentration,Escherichia coli IAI1 [10],0.998 (inactive)
same,fold change of Cadaverine concentration,[11],1.01 (inactive)
same,fold change of 2-Phenylethylamine concentration,[12],0.146 (active)
CO[C@@H]1[C@@H](O[C@@H]2O[C@H](C)[C@@H](O[C@H]3C[C@@](C)(O)[C@@H](O)[C@H](C)O3)[C@H](N(C)C)[C@H]2O)[C@@H](CC=O)C[C@@H](C)[C@@H](O[C@H]2CC[C@H](N(C)C)[C@@H](C)O2)/C=C/C=C/C[C@@H](C)OC(=O)C[C@H]1OC(C)=O [Acetyl spiramycin] (20 µM),growth,[1],0.00073
same,growth,Escherichia coli IAI1 [2],1.03
same,growth,[3],0.958
same,growth,[4],0.154
same,fold change of Histamine concentration,[5],0.621 (active)
same,fold change of Tryptamine concentration,[6],0.0194 (active)
same,fold change of Tryptamine concentration,[7],0.153 (active)
same,fold change of Putrescine concentration,Escherichia coli IAI1 [8],0.875 (inactive)
same,fold change of Putrescine concentration,[9],1.03 (inactive)
same,fold change of Cadaverine concentration,Escherichia coli IAI1 [10],0.989 (inactive)
same,fold change of Cadaverine concentration,[11],1.03 (inactive)
same,fold change of 2-Phenylethylamine concentration,[12],0.156 (active)
CC1(C)S[C@@H]2[C@H](NC(=O)Cc3ccccc3)C(=O)N2[C@H]1C(=O)O [Benzylpenicillin sodium] (20 µM),growth,[1],0
same,growth,Escherichia coli IAI1 [2],1.19
same,growth,[3],1.1
same,growth,[4],0
same,fold change of Histamine concentration,[5],1.06 (inactive)
same,fold change of Tryptamine concentration,[6],0.05 (active)
same,fold change of Tryptamine concentration,[7],0.0412 (active)
same,fold change of Putrescine concentration,Escherichia coli IAI1 [8],1.09 (inactive)
same,fold change of Putrescine concentration,[9],1.04 (inactive)
same,fold change of Cadaverine concentration,Escherichia coli IAI1 [10],1.56 (active)
same,fold change of Cadaverine concentration,[11],1.03 (inactive)
same,fold change of 2-Phenylethylamine concentration,[12],0.0471 (active)
Cc1ccc(/C(=C\CN2CCCC2)c2ccccn2)cc1 [Triprolidine hydrochloride] (20 µM),growth,[1],1.08
same,growth,Escherichia coli IAI1 [2],1.01
same,growth,[3],0.998
same,growth,[4],1.1
same,fold change of Histamine concentration,[5],1.05 (inactive)
same,fold change of Tryptamine concentration,[6],1.02 (inactive)
same,fold change of Tryptamine concentration,[7],1.01 (inactive)
same,fold change of Putrescine concentration,Escherichia coli IAI1 [8],1.09 (inactive)
same,fold change of Putrescine concentration,[9],1.02 (inactive)
same,fold change of Cadaverine concentration,Escherichia coli IAI1 [10],0.797 (inactive)
same,fold change of Cadaverine concentration,[11],0.987 (inactive)
same,fold change of 2-Phenylethylamine concentration,[12],0.986 (inactive)
O=C1CC[C@@H](C(=O)N2CSC[C@H]2C(=O)O)N1 [Pidotimod] (20 µM),growth,[1],1.31
same,growth,Escherichia coli IAI1 [2],0.987
same,growth,[3],1.02
same,growth,[4],1.09
same,fold change of Histamine concentration,[5],0.983 (inactive)
same,fold change of Tryptamine concentration,[6],0.982 (inactive)
same,fold change of Tryptamine concentration,[7],1.02 (inactive)
same,fold change of Putrescine concentration,Escherichia coli IAI1 [8],0.979 (inactive)
same,fold change of Putrescine concentration,[9],0.992 (inactive)
same,fold change of Cadaverine concentration,Escherichia coli IAI1 [10],1.01 (inactive)
same,fold change of Cadaverine concentration,[11],0.999 (inactive)
same,fold change of 2-Phenylethylamine concentration,[12],1.04 (inactive)
COc1ccc(CC(C)NCC(O)c2ccc(O)c(NC=O)c2)cc1 (centres undefined) [Formoterol fumarate] (20 µM),growth,[1],1.13
same,growth,Escherichia coli IAI1 [2],1.21
same,growth,[3],1.11
same,growth,[4],1.3
same,fold change of Histamine concentration,[5],0.864 (inactive)
same,fold change of Tryptamine concentration,[6],1.03 (inactive)
same,fold change of Tryptamine concentration,[7],1.1 (inactive)
same,fold change of Putrescine concentration,Escherichia coli IAI1 [8],1.03 (inactive)
same,fold change of Putrescine concentration,[9],0.951 (inactive)
same,fold change of Cadaverine concentration,Escherichia coli IAI1 [10],0.91 (inactive)
same,fold change of Cadaverine concentration,[11],1.09 (inactive)
same,fold change of 2-Phenylethylamine concentration,[12],1.11 (inactive)
OC[C@H]1O[C@@](CO)(O[C@H]2O[C@H](CO)[C@@H](O)[C@H](O)[C@H]2O)[C@@H](O)[C@@H]1O [Sucrose] (50 µM),growth,[1],1.08
same,growth,Escherichia coli IAI1 [2],0.938
same,growth,[3],1.09
same,growth,[4],1.12
same,fold change of Histamine concentration,[5],0.917 (inactive)
same,fold change of Tryptamine concentration,[6],1.07 (inactive)
same,fold change of Tryptamine concentration,[7],1.08 (inactive)
same,fold change of Putrescine concentration,Escherichia coli IAI1 [8],1 (inactive)
same,fold change of Putrescine concentration,[9],0.977 (inactive)
same,fold change of Cadaverine concentration,Escherichia coli IAI1 [10],0.964 (inactive)
same,fold change of Cadaverine concentration,[11],1.05 (inactive)
same,fold change of 2-Phenylethylamine concentration,[12],1.12 (inactive)
